Data from PubChem BioAssay (NCI).
About 79,000 compounds went through this panel and 15% of them were active in at least one assay; those are over-represented in the sample as a whole. Calls of active or inactive are those of the source. Cut-off read from the data, not from the text of the source: active = growth inhibition above about 70%; inactive = the rest.

How the values were obtained:
[1] = NCI Yeast Anticancer Drug Screen. Data for the rad52 strain (AID 147);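 note: 0% = growth of vehicle-treated control cultures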; conditions: S. cerevisiae rad52 mutant growth inhibition, stronger effect = higher value
Procedure, shortened: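 Vehicle-treated cultures served as the reference for growth inhibition of compound-exposed yeast bearing a DNA repair mutation.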

[2] = NCI Yeast Anticancer Drug Screen. Data for the wt1 strain (AID 149);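 note: 0% = growth of vehicle-treated wt1 cultures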; conditions: S. cerevisiae wt1 strain (SPY 50644) growth inhibition, stronger effect = higher value
Procedure, shortened: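 Growth inhibition read against vehicle controls after compound exposure of the wt1 yeast strain.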

[3] = NCI Yeast Anticancer Drug Screen. Data for the rad50EPP+ strain (AID 151);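 note: 0% = growth of vehicle-treated control cultures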; conditions: S. cerevisiae rad50 mutant strain, stronger effect = higher value
Procedure, shortened: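 In this screen, rad50EPP+ yeast were exposed to compounds. Growth inhibition was scored against vehicle-treated controls.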

[4] = NCI Yeast Anticancer Drug Screen. Data for the mgt1 strain (AID 153); conditions: S. cerevisiae mgt1 mutant growth inhibition, stronger effect = higher value
Procedure, shortened: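 mgt1 strain exposed; growth vs vehicle control recorded as inhibition.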

[5] = NCI Yeast Anticancer Drug Screen. Data for the rad50 strain (AID 155);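 note: 0% = growth of vehicle-only cultures of the same strain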; conditions: S. cerevisiae rad50 strain growth inhibition, stronger effect = higher value
Procedure, shortened: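 Readout: growth inhibition relative to vehicle-treated cultures. Compound exposure was carried out in a genetically defined yeast strain deficient in DNA damage repair.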

[6] = NCI Yeast Anticancer Drug Screen. Data for the mec2-1 strain (AID 157); conditions: S. cerevisiae mec2-1 strain, stronger effect = higher value
Procedure, shortened: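 Vehicle-treated cultures served as reference for growth inhibition of compound-exposed mec2-1 yeast.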

[7] = NCI Yeast Anticancer Drug Screen. Data for the sgs1 mgt1 strain (AID 161);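 note: 0% = growth of cultures given vehicle only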; conditions: S. cerevisiae sgs1 mgt1 strain, stronger effect = higher value
Procedure, shortened: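 Genetically altered yeast, compound exposure, growth inhibition relative to vehicle.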

[8] = NCI Yeast Anticancer Drug Screen. Data for the CLN2oe strain (AID 163);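 note: 0% = growth of vehicle-only control cultures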; conditions: S. cerevisiae CLN2oe strain, stronger effect = higher value
Procedure, shortened: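 Inhibition relative to vehicle-treated yeast is reported. Cells: strain with genetic alteration in cell-cycle control, grown with compound.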

[9] = NCI Yeast Anticancer Drug Screen. Data for the cln2 rad14 strain (AID 165);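 note: 0% = growth equal to vehicle treated cultures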; conditions: S. cerevisiae cln2 rad14 strain, stronger effect = higher value
Procedure, shortened: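 Each compound was tested on cln2 rad14 yeast. Inhibition of growth was calculated against vehicle-exposed controls.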

[10] = NCI Yeast Anticancer Drug Screen. Data for the bub3 strain (AID 167); conditions: S. cerevisiae bub3 mutant strain, stronger effect = higher value
Procedure, shortened: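 Readout: yeast growth inhibition, expressed relative to vehicle-only wells. The test organism is a mutant strain from a panel with lesions in DNA repair or checkpoint genes.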

[11] = NCI Yeast Anticancer Drug Screen. Data for the wt2 strain (AID 169);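 note: 0% = growth of vehicle-treated yeast cultures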; conditions: S. cerevisiae wt2 strain growth inhibition, stronger effect = higher value
Procedure, shortened: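 Inhibition of yeast growth was determined after compound treatment, normalised to controls receiving only vehicle.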

[12] = NCI Yeast Anticancer Drug Screen. Data for the mlh1 strain (AID 171);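 note: 0% = growth of vehicle-treated control cultures of the same strain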; conditions: S. cerevisiae mlh1 strain growth inhibition, stronger effect = higher value
Procedure, shortened: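 Vehicle-normalised growth inhibition of a repair- or checkpoint-altered yeast strain following compound treatment.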

[13] = NCI Yeast Anticancer Drug Screen. Data for the sgs1 strain (AID 173);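 note: 0% = growth of vehicle-only control cultures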; conditions: S. cerevisiae sgs1 mutant, stronger effect = higher value
Procedure, shortened: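 Screen format: yeast with repair or checkpoint alterations, compound exposure, growth read relative to vehicle.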

[14] = NCI Yeast Anticancer Drug Screen. Data for the mlh1 rad18 strain (AID 175); conditions: S. cerevisiae mlh1 rad18 strain growth inhibition, stronger effect = higher value
Procedure, shortened: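 Vehicle-treated cultures served as the reference for growth inhibition in a yeast strain carrying DNA damage repair alterations exposed to each compound.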

[15] = NCI Yeast Anticancer Drug Screen. Data for the rad18 strain (AID 177); conditions: S. cerevisiae rad18 mutant growth inhibition, stronger effect = higher value
Procedure, shortened: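 Test articles were incubated with altered yeast defective in DNA damage repair. Results are given as inhibition of growth versus vehicle.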

[16] = at 5.0 µM (retest, dose inferred, filed as 0.5)
[17] = at 50.0 µM (retest, dose inferred, filed as 5.0)

Measured: growth inhibition

Oc1cccc2c(Cl)ccnc12
inactive: [1]; at 1.2 µM 42% | [2]; at 1.2 µM 47% | [2]; at 11.0 µM 38% | [4]; at 1.2 µM 41% | [5]; at 1.2 µM 43% | [6]; at 1.2 µM 39% | [6]; at 3.7 µM 63% | [7]; [16] -5% | [8]; at 1.2 µM 52% | [9]; [16] 43% | [10]; at 1.2 µM 32% | [10]; at 3.7 µM 54% | [11]; at 1.2 µM 38% | [12]; at 1.2 µM 27% | [13]; at 1.2 µM 36% | [15]; at 1.2 µM 33%
active: [1]; at 3.7 µM 99% | [1]; at 11.0 µM 99% | [1]; at 33.0 µM 95% | [1]; at 100.0 µM 98% | [2]; at 3.7 µM 98% | [2]; at 33.0 µM 97% | [2]; at 100.0 µM 99% | [3]; at 1.2 µM 83% | [3]; at 3.7 µM 102% | [3]; at 11.0 µM 81% | [3]; at 33.0 µM 97% | [3]; at 100.0 µM 97% | [4]; at 3.7 µM 99% | [4]; at 11.0 µM 98% | [4]; at 33.0 µM 95% | [4]; at 100.0 µM 98% | [5]; at 3.7 µM 100% | [5]; [16] 99% | [5]; at 11.0 µM 98% | [5]; at 33.0 µM 97% | [5]; [17] 99% | [5]; at 50.0 µM 91.5% | [5]; at 100.0 µM 97% | [6]; [16] 99% | [6]; at 11.0 µM 99% | [6]; at 33.0 µM 97% | [6]; [17] 99% | [6]; at 50.0 µM 93.2% | [6]; at 100.0 µM 99% | [7]; [17] 99% | [7]; at 50.0 µM 93.8% | [8]; at 3.7 µM 96% | [8]; at 11.0 µM 97% | [8]; at 33.0 µM 93% | [8]; at 100.0 µM 97% | [9]; [17] 99% | [9]; at 50.0 µM 91.8% | [10]; [16] 93% | [10]; at 11.0 µM 98% | [10]; at 33.0 µM 92% | [10]; [17] 100% | [10]; at 50.0 µM 92.8% | [10]; at 100.0 µM 97% | [11]; at 3.7 µM 97% | [11]; at 11.0 µM 98% | [11]; at 33.0 µM 97% | [11]; at 100.0 µM 98% | [12]; at 3.7 µM 99% | [12]; at 11.0 µM 98% | [12]; at 33.0 µM 97% | [12]; at 100.0 µM 99% | [13]; at 3.7 µM 99% | [13]; at 11.0 µM 99% | [13]; at 33.0 µM 96% | [13]; at 100.0 µM 98% | [14]; [16] 100% | [14]; [17] 99% | [14]; at 50.0 µM 91% | [15]; at 3.7 µM 98% | [15]; at 11.0 µM 97% | [15]; at 33.0 µM 92% | [15]; at 100.0 µM 97%
